Source: PubChem
Marburg entry inh – blocks Marburg virus binding to or entry into cells; Marburg virus pseudotyped entry inhibition, cell reporter; Potency, µM (doses to about 37.8 µM), inactives show top-dose activity change, negative = inhibition, usual class: inhibitors; 300,000 compounds, 1.8% hits; AID 540276; calls by dose curve; tested in HEK293 cells; also: potency is read from the fitted curve at half-maximal effect
HCMV inh – blocks human cytomegalovirus replication; HFF cells, HCMV-luciferase reporter, 72 h; stronger effect = lower value; activity change, negative = inhibition, % at 57.5 µM; 410,000 compounds, 4.5% hits; AID 1259415; in the data active = activity change below about -60%; inconclusive = no clear call, values can overlap the other calls; inactive = above about -39%
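Two compound doses tested in HFFs infected with HCMV-luciferase, MOI 1 PFU/cell, 72 h at 37C. Lysate luminescence read with OneGlo; data normalized against buffer-only and 10uM Salinomycin inhibitor controls.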
FMDV inh – blocks foot and mouth disease virus | FMDV antiviral cell-based qHTS | Potency, µM (top dose mostly 57.9 µM), for the others: at the highest dose activity change, negative = inhibition, usual class: inhibitors | 410,000 compounds, 1.2% hits; calls by dose curve; tested in HEK293T cells; also: read-out not given here; potency is read from the fitted curve at half-maximal effect; nearly all actives have a fitted effect of over 45% in size
LASV entry inh – inhibitors of Lassa virus binding or cell entry. Lassa virus pseudotype entry inhibition, cell reporter. Potency, µM (titrated, usually from 37.9 µM), inactives show at the top dose activity change, negative = inhibition, actives largely listed as inhibitors. 300,000 compounds, 1.2% hits. AID 540256; calls by dose curve; tested in HEK293 cells; also: potency is read from the fitted curve at half-maximal effect; nearly all actives have a fitted effect of over 50% in size
VACV Venus inh – inhibitors of vaccinia virus (Venus reporter); Vaccinia virus Venus reporter expression, fluorescence; Potency, µM (titrated, usually from 36.5 µM), for the others: top-dose activity change, negative = inhibition, actives largely listed as inhibitors; 330,000 compounds, 0.46% hits; calls by dose curve; tested in A549 cells; also: potency is read from the fitted curve at half-maximal effect; nearly all actives have a fitted effect of over 30% in size
Vaccinia mCherry – inhibitors of vaccinia virus infection (mCherry reporter signal); Potency, µM (titrated, usually from 36.5 µM), inactives show at the top dose activity change, negative = inhibition, usual class: inhibitors; Vaccinia virus mCherry reporter infection, fluorescence; 310,000 compounds, 0.63% hits; calls by dose curve; tested in A549 cells; also: potency is read from the fitted curve at half-maximal effect; nearly all actives have a fitted effect of over 35% in size
An asterisk follows results filed as active; i = inactive; u = inconclusive; x = no result given; [ ] = dose if it differs, or a comment. An excerpt weighted towards active compounds, which were near 6.5% of everything screened. % is scaled to controls: 0 for no effect and ±100 for the full control effect.

SMILES	Marburg entry inh	HCMV inh	FMDV inh	LASV entry inh	VACV Venus inh	Vaccinia mCherry
Cc1ccccc1-n1nc(CSc2nc3ccccc3[nH]2)c(-c2ccccc2)c1N	u	-86.7*	u	u	-16.5%	-10.7%
COc1cccc(CN2CCc3ccc(NC(=O)CCc4ccc(C)cc4)cc3C2)c1O	x	-60.6*	u	x	x	x
CCN(CC)S(=O)(=O)c1ccc(N2CCN(CCOc3ccc(OC)cc3)CC2)nc1	11.2µM*	-76.8*	9.1%	-20.2%[46.1 µM]	-12.6%	u
Fc1cccc(Cc2c(-c3ccco3)nc3ccc(Cl)cn23)c1	x	x	u	x	1.2%	14.5%
COc1ccc(-n2cnc3c(sc4nc(N5CCOCC5)c5c(c43)CCCC5)c2=O)cc1	-24.7%	57.8	u	u	2.0%	i
O=C(Nc1ncc(Cc2cccc(C(F)(F)F)c2)s1)c1ccc(-c2cccc([N+](=O)[O-])c2)o1	15.8µM*	u	0.0%	u	-28.3%	u
CCOC(=O)N1CCc2c(sc3c2c(=O)n(Cc2ccccc2)c(=O)n3Cc2c(F)cccc2Cl)C1	11.4%[46.1 µM]	-68.1*	-16.2%	1.1%[46.1 µM]	-15.2%	-20.7%
O=C(Nc1ccc2nc(-c3ccc4nc[nH]c4c3)[nH]c2c1)c1cccs1	31.2%	-21.4	3.7%	-0.4%	x	x
CCOc1ccc2c(c1)C(C)=CC(C)(C)N2S(=O)(=O)c1ccc(NC(C)=O)cc1	x	u	10.5%	x	x	x
CCN(CC)C(=O)c1cccc(-c2csc(C(C)(O)c3ccncc3)n2)c1 (stereo not given)	x	-31.6	25.1µM*	x	-23.0%	1.3%
COc1ccccc1NS(=O)(=O)c1cccc(NC(=O)Nc2cccc(Cl)c2)c1	u	-94.7*	u	12.6µM*	u	u
COC(=O)C1C(c2ccc(C)cc2)CC2CCC1N2C (stereo not given)	x	-29.8	x	x	x	x
CN(Cc1ccccc1)C1=CC(=[N+]2CCCCC2)CC(C)(C)C1	x	-77.0*	u	x	-21.2%[7.34 µM]	i[7.34 µM]
O=C(Nc1ccc(F)cc1F)N1CCCN(c2ccc(C(F)(F)F)cn2)CC1	u	-36.9	u	-11.1%	u	u
COC(=O)C1=C(C)N(C)C(=O)NC1c1c(OC)ccc2ccccc12 (stereo not given)	0.2%[46.1 µM]	-12.7	-1.5%	-4.8%	-5.5%	i
CN(C)c1ccc(CNC(=O)C2COc3ccccc3C2)cc1 (stereo not given)	x	24.6	66.4%	0.1%[46.1 µM]	3.9%	3.2%
COc1ccc(/C=C/C(=O)N(C)c2ccccc2C(=O)O)cc1	-1.6%[46.1 µM]	-7.7	3.8%	-14.8%	-5.4%	-2.3%
CCOC(=O)C(C)/C(C)=N/NC(=O)c1cc2ccccc2cc1O (stereo not given)	u	-74.0*	-13.9%	u	2.2%	i
COC(=O)c1ccc(Cn2cc(/C=C\[N+](=O)[O-])c3ccccc32)o1	u	-16.1	39.8µM*	u	-1.8%	i
COc1ccc(N(C(=O)c2ccccc2C)S(=O)(=O)c2cccs2)cc1	u	-76.9*	19.4%	u	u	u
CS(=O)(=O)N1CCN(c2ccc(NC(=O)c3ccc([N+](=O)[O-])o3)cc2)CC1	4.4%	-101.1*	45.2%	6.7%	x	x
CCOc1ccc(C(=O)OCC(=O)NC2CCCCCCC2)cc1	x	10.0	-22.9%	x	x	x
COc1ccccc1NC(=O)CSc1c2c(nc3ccccc13)CCC2	-23.2%	-38.4	u	-2.4%	u	-27.1%
Cc1ccc(S(=O)(=O)NC2c3cccc4cccc(c34)C2Sc2nc(C)cc(C)n2)cc1 (stereo not given)	17.8µM*	1.4	4.3%	u	-13.0%	-10.6%
Cc1ccc(S(=O)(=O)N2CCC([C@H](C#N)c3ccccc3)CC2)cc1	x	-12.4	x	x	x	x
SMILES	Marburg entry inh	HCMV inh	FMDV inh	LASV entry inh	VACV Venus inh	Vaccinia mCherry
CCOC(=O)c1ccc(N2C(=O)c3n[nH]c(-c4ccco4)c3C2c2ccc(C(=O)OC)cc2)cc1 (stereo not given)	u	-80.1*	u	u	-21.7%	-14.2%
COc1ccc(C(=O)NCC2CCCO2)cc1S(=O)(=O)N1CCCc2ccccc21 (stereo not given)	u	-2.3	26.3%	u	-15.6%	i
CCSc1ncc(Cl)c(C(=O)Nc2c(C(=O)c3ccc(C)c(F)c3)oc3ccccc23)n1	0.0%[46.1 µM]	26.3	-17.6%	1.4%[46.1 µM]	-2.5%	-18.9%
COc1cc2ncnc(NCCc3ccccc3)c2cc1OC	x	u	20µM*	x	x	x
Cc1cc(C)c(NS(=O)(=O)c2cccc3cccnc23)c(C)c1	-21.7%[46.1 µM]	-27.0	11.6%	-1.4%	-12.1%	-1.0%
Cc1cccc(N2C(=O)NC(=O)/C(=C\C=C\c3ccco3)C2=O)c1	x	0.0	7.08µM*	x	x	x
COc1ccc([C@]23Cc4cc(OC)c(OC)cc4C(O2)C2=C(CC(C)(C)CC2=O)O3)cc1	20.0%[14.2 µM]	x	x	x	x	x
COc1ccc(CCNc2nc(-c3ccccn3)cs2)cc1OC	x	0.0	-14.5%	x	x	x
COc1ccc2c(c1)CCc1cnc(-n3ncc(C(=O)NCC(C)(C)CN(C)C)c3C)nc1-2	x	x	0.4%	x	-26.7%	u
CS(=O)(=O)N1CCC2(CCCN(c3ncccn3)C2)CC1	x	x	1.9%	x	x	x
CCN(CC)CCSc1nnc2c3ccccc3n(CCc3ccccc3)c2n1	x	-78.9*	-21.4%	x	u	u
Cc1c(C(=O)NCC2COCCO2)cnn1-c1nccc(-c2cccs2)n1 (stereo not given)	x	x	32.0%	x	-13.4%	-4.3%
Cc1ccc(S(=O)(=O)NCCOCCNS(=O)(=O)c2ccc(C)cc2)cc1	0.6%	-11.7	6.4%	1.2%	x	x
CN(c1ccccc1)S(=O)(=O)c1ccc(C(=O)N2CCN(c3ccccc3)CC2)cc1	x	-27.9	-17.4%	x	-4.0%	i
Cc1cc(C)[n+](-c2ccc(Oc3ccccc3)c(S(=O)(=O)[O-])c2)[nH]1	-1.7%	40.7	8.0%	u	0.3%	-13.1%
O=C(c1ccc(CS(=O)c2ccccc2Cl)o1)N1CCN(c2cccc(C(F)(F)F)c2)CC1 (stereo not given)	x	-96.0*	u	-12.5%[46.1 µM]	u	-15.7%
COc1ccc(-c2oc3ncnc(NCCCN(C)C)c3c2-c2ccc(OC)cc2)cc1	x	-83.5*	u	x	x	x
COc1cc(OC)cc(C(=O)Nc2nnc(SCC(=O)NCc3ccco3)s2)c1	4.3%[46.1 µM]	41.7	100µM*	u	-10.0%	-13.6%
CCN(CC(=O)Nc1c(F)cccc1F)C(=O)c1ccc(N2CCCCC2)c([N+](=O)[O-])c1	u	-20.2	-20.6%	7.08µM*	-25.3%	-11.4%
Cc1ccc(SCC(=O)NCC2CCCO2)cc1 (stereo not given)	x	-93.4*	16.3%	x	x	x
COc1ccc(NS(=O)(=O)c2ccc3ccccc3c2)c2ncccc12	u	-92.1*	26.9%	u	13.7%	u
c1ccc2c(SCc3cn4ccccc4n3)nncc2c1	1.2%	-60.5*	58.7%	5.8%	x	x
CC(=O)c1c(C)[nH]c(C(=O)OCC(=O)Nc2ccccc2Cl)c1C	u	-10.5	17.8µM*	-26.3%	-27.1%	u
CCc1ccc(-c2nc(CN3CCCC(C(=O)N4CCN(c5cc(Cl)ccc5C)CC4)C3)c(C)o2)cc1 (stereo not given)	u	-86.0*	u	u	u	u
